# An excerpt weighted towards active compounds, which were near 0.99% of everything screened.
# TRHR PAM: qHTS for Small Molecule Agonists and Allosteric Enhancers of Human TRH Receptor: Primary Screen for Enhancers. Thyrotropin-releasing hormone receptor (Homo sapiens), P34981. TRHR cells, fluo-8 calcium fluorescence, EC20 TRH enhancement. enhancement, % at 2 µM. 360,000 compounds, 0.66% hits. AID 493056, 2011; in the data active = enhancement above about 30%; note: 0% is about no effect
#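 TRHR-expressing cells loaded with fluo-8 calcium dye were read kinetically (ex 480/em 530) during compound addition, then stimulated with an EC20 of TRH (10 nM final). Enhancement of the Gq-mediated intracellular calcium response was scored.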
# TRPV1 potentiator: HTS Assay for Compounds that Act as Potentiators of the Vanilloid Receptor 1. Transient receptor potential cation channel subfamily V member 1 (Homo sapiens), Q8NER1. 320,000 compounds, 0.02% hits. TRPV1-expressing cells, Fluo-8 calcium influx, capsaicin EC20 potentiation. AID 540277, 2011. potentiation, % at 8.33 µM; in the data active = potentiation above about 80%; inconclusive = between about 30% and that limit; note: 0% is about no effect
#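 Cells expressing TRPV1 were dye-loaded with Fluo-8 and read kinetically: 10 s baseline, 3 min after compound (agonist portion), then 2 min after EC20 capsaicin (allosteric enhancer portion). Calcium-bound dye fluorescence at 480/520 nm.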
# TRPV1 ag: HTS Assay for Compounds that Act as Agonists of the Vanilloid Receptor 1. Transient receptor potential cation channel subfamily V member 1 (Homo sapiens), Q8NER1. TRPV1-expressing cells, Fluo-8 calcium influx, agonist mode. activation, % at 8.33 µM. 320,000 compounds, 0.19% hits. AID 540275, 2011; in the data active = activation above about 80%; inconclusive = between about 30% and that limit; note: 0% is about no effect
#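 Fluo-8 calcium influx in TRPV1-expressing cells, kinetic read (ex 480/em 520 nm). Compound added and read 3 min for agonist activity, followed by capsaicin at EC20 final and 2 min further read for enhancement.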
# TRPML1 inh: qHTS for Inhibitors of the Human Mucolipin Transient Receptor Potential 1 (TRPML1) | TRPML1-inducible cells, Ca2+ dye fluorescence, FDSS; active compounds read low; inhibition of EC80 agonist-evoked calcium signal | 390,000 compounds, 0.02% hits | activity change, negative = inhibition, % (concentration not given with the values); in the data active = activity change below about -50%; inconclusive = between about -30% and that limit;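 note: stimulus is agonist 54-4 at its EC80 concentration; % is set by controls: 0 for no effect and ±100 for the full control effect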
# Target sequence (Q9GZU1 whole entry, looked up): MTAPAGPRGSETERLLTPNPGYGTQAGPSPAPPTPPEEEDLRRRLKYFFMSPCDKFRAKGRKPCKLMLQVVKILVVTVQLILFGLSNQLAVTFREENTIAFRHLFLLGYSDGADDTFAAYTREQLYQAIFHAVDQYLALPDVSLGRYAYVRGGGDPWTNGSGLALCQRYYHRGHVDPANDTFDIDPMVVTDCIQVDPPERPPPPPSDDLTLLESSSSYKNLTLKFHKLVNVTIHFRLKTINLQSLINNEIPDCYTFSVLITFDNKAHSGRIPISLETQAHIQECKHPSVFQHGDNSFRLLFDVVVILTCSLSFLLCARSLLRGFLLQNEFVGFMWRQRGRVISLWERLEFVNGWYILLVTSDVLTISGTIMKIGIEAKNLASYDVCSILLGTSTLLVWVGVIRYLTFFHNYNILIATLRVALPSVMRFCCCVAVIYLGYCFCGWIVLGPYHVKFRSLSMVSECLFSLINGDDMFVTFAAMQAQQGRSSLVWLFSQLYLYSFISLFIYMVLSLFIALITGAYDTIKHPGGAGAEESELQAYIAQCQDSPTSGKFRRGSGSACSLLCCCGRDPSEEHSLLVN
#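 TRPML1-DL cells, Tet-induced overnight (~16 h, 37 °C) at 1,500 cells/well, were loaded with Ca8 no-wash dye plus quencher for 45-90 min at room temperature. Compounds were pinned during FDSS kinetic reading; agonist 54-4 at EC80 (4 uM final) then added.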
# TRHR ag: qHTS for Small Molecule Agonists and Allosteric Enhancers of Human TRH Receptor: Primary Screen for Agonists | TRHR cells, calcium flux fluo-8, FDSS agonist mode | activation, % at 2 µM | 360,000 compounds, 0.18% hits | AID 493084, 2011; in the data active = activation above about 30%; note: 0% is about no effect
#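 In this calcium-flux screen, cells bearing human TRHR are dye-loaded with fluo-8, baselined for 10 cycles, then exposed to library compounds; positive kinetic calcium responses during the agonist phase mark hits, with TRH as control.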
# TRPML1 agonist: qHTS for Agonists of the Human Mucolipin Transient Receptor Potential 1 (TRPML1); Mucolipin-1 (Homo sapiens), Q9GZU1; TRPML1-expressing cells, Ca2+ dye fluorescence, FDSS; activation, % (test concentration not listed); 410,000 compounds, 0.12% hits; AID 624414, 2012; in the data active = activation above about 50%; inconclusive = mostly about 30% to 49%; note: 0% is about no effect
#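 Tetracycline-induced TRPML1-DL cells are seeded and incubated overnight before loading with a no-wash Ca2+ dye and quencher. Agonist activity is taken from the 110 s fluorescence read following compound pin-transfer on an FDSS, before EC80 54-4 challenge.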
# * hit, by the source's call; ? = inconclusive; . = not tested or not shown.
SMILES,TRHR PAM,TRPV1 potentiator,TRPV1 ag,TRPML1 inh,TRHR ag,TRPML1 agonist
CC(C)c1ccc(NC(=O)CSc2nc(=O)n(Cc3cccnc3)c3c2CCC3)cc1,-3,.,.,-18,-1,0
CCN(CC)C(=O)Cn1cc(SCC(=O)Nc2ccccc2C)c2ccccc21,5,.,.,31,0,0
CC(C)N1C(=O)C(O)(C2COC(C)(C)CC2=O)c2ccccc21 (configuration not stated),33*,5,1,-4,0,1
Cc1cc(=O)n(-c2ccc(Cl)cc2)c(=O)[nH]1,3,22,-1,3,2,0
Cc1c(C)n(C(=O)CN2CCC(C)CC2)c2ccccc12,35*,-8,-2,38,0,3
N#CC(C#N)=C1C=C2C=C(N3CCCCC3)CCC2CC1 (configuration not stated),-21,0,102*,-26,249*,109*
C/C=C(\C)NNC(=O)Cc1ccc(OC)cc1,.,.,.,.,.,-1
Cc1ccccc1C(=O)Nc1nnc(S(=O)(=O)N(C)Cc2ccccc2)s1,-2,.,.,10,0,2
S=C(NCc1ccccc1)NCc1ccc(CNC(=S)NCc2ccccc2)cc1,6,-6,?,16,1,3
O=C(CN1CCCCCC1)N1c2ccccc2Sc2ccccc21,1,0,2,-3,2,0
O=C1CN(C(=O)c2cccc(S(=O)(=O)N3CCCC3)c2)c2ccccc2N1,41*,2,0,29,0,-1
CC(C)(C)c1cc(CCC(=O)Nc2ccncc2)cc(C(C)(C)C)c1O,.,.,.,6,.,0
CC(O)CN(CC(C)O)c1ccc2c(c1)Cc1cc([N+](=O)[O-])ccc1-2 (configuration not stated),.,.,.,6,.,83*
CCOc1ccc2c(c1)c(=O)c(S(=O)(=O)c1ccc(C)cc1)cn2Cc1ccccc1Cl,-4,.,.,-17,2,1
COc1ccc(/C=C/C(=O)N2c3ccccc3Sc3ccc(C(F)(F)F)cc32)cc1,34*,-4,13,9,0,1
Cc1ccc(NC(=O)c2ccc3c(c2)OCO3)cc1Cl,8,-11,83*,-6,0,-1
C=CCn1c(=O)/c(=C/c2ccc(O)cc2)s/c1=C(/C#N)c1nnc2n1CCCCC2,-6,-3,12,30,30*,21
C=CC[C@H](c1ccc(F)cc1)N(CC(C)C)S(=O)(=O)C=C,.,.,.,.,.,21
Cc1occc1C(=O)NNS(=O)(=O)c1ccc(Cl)cc1,37*,30,-9,6,-1,0
Clc1ccc[n+](CCCCC[n+]2cccc(Cl)c2)c1,.,.,.,.,.,-1
CC1(C)OC(=O)C2(Cc3ccccc3N3CCC(c4ccccc4)CC32)C(=O)O1 (configuration not stated),.,.,.,.,.,-1
Cc1cc(C)cc(N2Cc3ccccc3C2)c1,7,-12,8,1,0,0
Cc1cc(C)cc(N(C)S(=O)(=O)c2nnc(NC(=O)COc3ccc(C)c(C)c3)s2)c1,-3,.,.,-12,1,2
CC(C)(C)c1ccc(C(=O)NCC(c2cccs2)S(=O)(=O)c2cccs2)cc1 (configuration not stated),45*,.,.,36,0,2
Cc1ccc(-c2nnn(CC(=O)N(CCN3CCOCC3)C(C(=O)NC(C)(C)C)c3ccc(C)o3)n2)cc1 (configuration not stated),37*,?,13,9,0,1
SMILES,TRHR PAM,TRPV1 potentiator,TRPV1 ag,TRPML1 inh,TRHR ag,TRPML1 agonist
O=C(Cc1nnc(CNC(=O)c2ccccc2)s1)Nc1ccc(C(F)(F)F)cc1Cl,-4,.,.,.,0,.
C=CC[n+]1cccc2cc(Br)ccc21,.,.,.,.,.,1
CCOc1ccc(NC(=O)CN(C)C(=O)CCCn2c(=O)oc3ccccc32)cc1OCC,38*,14,2,17,0,-1
Cc1c2ccccc2cc[n+]1C,.,.,.,.,.,0
Cc1ccc(C(=O)Nc2cc(Cl)ccc2-n2cncn2)o1,36*,-4,0,6,0,1
O=C(Nc1ccc(Cl)cc1)c1ccc2snnc2c1,-1,-15,88*,-4,1,-1
Cc1ccccc1NC(=O)c1ccc(F)c(S(=O)(=O)NC2CCCC2)c1,-5,.,.,-11,0,2
C[N+]1(CC(=O)c2ccc(Oc3ccccc3)cc2)CCOCC1,.,.,.,.,.,0
CC(C)(C)n1ncc2c(=O)n(Cc3ccccc3F)cnc21,.,.,.,24,.,1
CCCn1c(C(C)Nc2nc(-c3cc(Cl)c(N)c(Cl)c3)cs2)nc2cc(Cl)c(N3CCCCC3)cc21 (configuration not stated),-1,17,86*,-3,0,-1
COc1ccc(Cn2nc(-c3ccccc3)c(N3CCCCC3)cc2=O)cc1,-2,14,85*,1,3,1
CCOc1ccc2ncc3c(-c4ccc(C)cc4)nn(-c4cccc(F)c4)c3c2c1,2,.,.,-6,1,1
CCN(CC)C1=CC2=CC(=C(C#N)C#N)CCC2CC1 (configuration not stated),4,7,0,?,0,105*
Cc1cc(C)cc(NC(=O)CN2C(=O)c3ccccc3Sc3ccc(C(=O)N4CCCC4)cc32)c1,33*,.,.,24,0,3
COC(=O)C1CCN(C(c2cc(OC)c(OC)c(OC)c2)c2sc3nc(C)nn3c2O)CC1 (configuration not stated),31*,3,0,-9,0,-1
